From PubChem BioAssay
Unmarked numbers belong to inactive results.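 How the source made its calls: active means RAM network inhibition above 8.4% in each of two replicates, 3 SD over the compound average; inconclusive means above 8.4% inhibition in only one replicate; inactive means 8.4% inhibition or less in each replicate.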

assay: RAM signaling pathway blockade in yeast – S. cerevisiae, Pdr1DBD-CYC8 efflux-inhibited sensitized strain, primary screen (AID 1298);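 further: 0% = DMSO untreated cells without growth and 100% = 10 µM 1-NA-PP1 full growth; higher means more yeast growth rescued from 5-FOA killing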; conditions: S. cerevisiae cbk1-as DSE1-URA3 strain, 5-FOA growth OD615, 2 d; at 50 µM; stronger effect = higher value

| SMILES | RAM network inhibition |
| --- | --- |
| CCOC(=O)c1sc(N)nc1-c1ccccc1 | -2.06% |
| O=C(Nn1nnnc1Nc1ccccc1)C12CC3CC(CC(C3)C1)C2 | 4.63% |
| CCCn1c(CN2CCCCC2CC)nc2c1c(=O)n(C)c(=O)n2C (configuration not stated) | 4.81% |
| CC(=O)c1cccc(NC(=O)C2CCCN2S(=O)(=O)c2cccc3cccnc23)c1 (configuration not stated) | 6.23% |
| CCCC(=O)Nc1ccc(N2CCCCC2)cc1 | 5.92% |
| Cc1nc(-c2ccc3c(c2)OCO3)cs1 | 2.38% |
| Cc1cccc(OCCSc2cc(C)nc(N)n2)c1 | -2.06% |
| O=C(O)CC(Cn1cnnn1)c1ccccc1 (configuration not stated) | 2.58% |
| COc1ccc(C2C(C(=O)NCCN(C)C)c3ccccc3C(=O)N2C)cc1OC (configuration not stated) | 1.92% |
| Cc1cc(C)n2nc(SCC(=O)Nc3ccc(F)cc3)nc2n1 | -0.94% |
| COc1ccc2c(c1)CC(C1(O)C(=O)N(C)c3ccccc31)C2=O (configuration not stated) | 2.96% |
| CCOc1cccc(C(=O)Nc2nnc(-c3ccco3)s2)c1 | 2.28% |
| Cc1ccc(Cn2nnc3c(=O)n(CC(=O)c4ccccc4)cnc32)cc1 | 5.01% |
| Cc1ccc(C(c2sc3ncnn3c2O)N2CCCCC2)cc1 (configuration not stated) | -0.37% |
| Cn1cnnc1SCC(=O)c1ccc2c(c1)CCCC2 | 4.35% |
| CCOC(=O)C1C(=O)NC(SC)=C(C#N)C1c1ccccc1F (configuration not stated) | -1.66% |
| CCOC(=O)c1ccc(Nc2ccc(-c3ccc(OC)c(OC)c3)nn2)cc1 | 3.37% |
